Compound: C#CCNC(=O)CCSSCCC(=O)NCCc1ccc(C=O)c(C=O)c1
Test: lysine labeling ratio R10:1 (500 µM / 50 µM probe), SILAC-ABPP in living cells; higher = lower intrinsic lysine reactivity toward the probe, active = 2 or less
Conditions: HeLa; probe concentrations 500 vs 50 µM
Procedure, shortened: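 Measurements came from LC-MS/MS on a TIMS-TOF Pro of mixed SILAC light and heavy HeLa lysates after click to biotin-azide, trypsin digestion, neutravidin capture, DTT release and alkylation. Before lysis, the living cells sat in PBS at room temperature with 50 µM or 500 µM of an alkyne-tagged, disulfide-linked lysine probe, and labels were swapped forward and reverse. R per lysine is the median across both swap directions of the filtered median high-probe/low-probe MS1 peptide ratio. The cap is 20.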

Sequence of UniProt P35052 (P35052 whole entry): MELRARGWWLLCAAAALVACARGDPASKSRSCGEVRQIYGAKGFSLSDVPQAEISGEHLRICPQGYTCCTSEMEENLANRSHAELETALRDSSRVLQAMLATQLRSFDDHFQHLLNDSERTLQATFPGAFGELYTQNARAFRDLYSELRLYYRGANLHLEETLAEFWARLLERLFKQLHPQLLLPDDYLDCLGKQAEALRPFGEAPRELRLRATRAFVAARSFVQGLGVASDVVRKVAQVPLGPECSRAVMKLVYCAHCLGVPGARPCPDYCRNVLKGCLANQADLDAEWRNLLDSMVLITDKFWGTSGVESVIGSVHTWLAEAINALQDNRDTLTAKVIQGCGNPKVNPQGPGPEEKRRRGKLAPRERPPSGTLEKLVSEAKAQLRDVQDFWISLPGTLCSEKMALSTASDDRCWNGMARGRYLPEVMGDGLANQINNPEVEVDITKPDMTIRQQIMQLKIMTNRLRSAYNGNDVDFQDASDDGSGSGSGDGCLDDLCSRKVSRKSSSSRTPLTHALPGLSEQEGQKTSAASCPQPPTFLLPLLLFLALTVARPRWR
Sequence of UniProt Q01082 (Q01082 whole entry): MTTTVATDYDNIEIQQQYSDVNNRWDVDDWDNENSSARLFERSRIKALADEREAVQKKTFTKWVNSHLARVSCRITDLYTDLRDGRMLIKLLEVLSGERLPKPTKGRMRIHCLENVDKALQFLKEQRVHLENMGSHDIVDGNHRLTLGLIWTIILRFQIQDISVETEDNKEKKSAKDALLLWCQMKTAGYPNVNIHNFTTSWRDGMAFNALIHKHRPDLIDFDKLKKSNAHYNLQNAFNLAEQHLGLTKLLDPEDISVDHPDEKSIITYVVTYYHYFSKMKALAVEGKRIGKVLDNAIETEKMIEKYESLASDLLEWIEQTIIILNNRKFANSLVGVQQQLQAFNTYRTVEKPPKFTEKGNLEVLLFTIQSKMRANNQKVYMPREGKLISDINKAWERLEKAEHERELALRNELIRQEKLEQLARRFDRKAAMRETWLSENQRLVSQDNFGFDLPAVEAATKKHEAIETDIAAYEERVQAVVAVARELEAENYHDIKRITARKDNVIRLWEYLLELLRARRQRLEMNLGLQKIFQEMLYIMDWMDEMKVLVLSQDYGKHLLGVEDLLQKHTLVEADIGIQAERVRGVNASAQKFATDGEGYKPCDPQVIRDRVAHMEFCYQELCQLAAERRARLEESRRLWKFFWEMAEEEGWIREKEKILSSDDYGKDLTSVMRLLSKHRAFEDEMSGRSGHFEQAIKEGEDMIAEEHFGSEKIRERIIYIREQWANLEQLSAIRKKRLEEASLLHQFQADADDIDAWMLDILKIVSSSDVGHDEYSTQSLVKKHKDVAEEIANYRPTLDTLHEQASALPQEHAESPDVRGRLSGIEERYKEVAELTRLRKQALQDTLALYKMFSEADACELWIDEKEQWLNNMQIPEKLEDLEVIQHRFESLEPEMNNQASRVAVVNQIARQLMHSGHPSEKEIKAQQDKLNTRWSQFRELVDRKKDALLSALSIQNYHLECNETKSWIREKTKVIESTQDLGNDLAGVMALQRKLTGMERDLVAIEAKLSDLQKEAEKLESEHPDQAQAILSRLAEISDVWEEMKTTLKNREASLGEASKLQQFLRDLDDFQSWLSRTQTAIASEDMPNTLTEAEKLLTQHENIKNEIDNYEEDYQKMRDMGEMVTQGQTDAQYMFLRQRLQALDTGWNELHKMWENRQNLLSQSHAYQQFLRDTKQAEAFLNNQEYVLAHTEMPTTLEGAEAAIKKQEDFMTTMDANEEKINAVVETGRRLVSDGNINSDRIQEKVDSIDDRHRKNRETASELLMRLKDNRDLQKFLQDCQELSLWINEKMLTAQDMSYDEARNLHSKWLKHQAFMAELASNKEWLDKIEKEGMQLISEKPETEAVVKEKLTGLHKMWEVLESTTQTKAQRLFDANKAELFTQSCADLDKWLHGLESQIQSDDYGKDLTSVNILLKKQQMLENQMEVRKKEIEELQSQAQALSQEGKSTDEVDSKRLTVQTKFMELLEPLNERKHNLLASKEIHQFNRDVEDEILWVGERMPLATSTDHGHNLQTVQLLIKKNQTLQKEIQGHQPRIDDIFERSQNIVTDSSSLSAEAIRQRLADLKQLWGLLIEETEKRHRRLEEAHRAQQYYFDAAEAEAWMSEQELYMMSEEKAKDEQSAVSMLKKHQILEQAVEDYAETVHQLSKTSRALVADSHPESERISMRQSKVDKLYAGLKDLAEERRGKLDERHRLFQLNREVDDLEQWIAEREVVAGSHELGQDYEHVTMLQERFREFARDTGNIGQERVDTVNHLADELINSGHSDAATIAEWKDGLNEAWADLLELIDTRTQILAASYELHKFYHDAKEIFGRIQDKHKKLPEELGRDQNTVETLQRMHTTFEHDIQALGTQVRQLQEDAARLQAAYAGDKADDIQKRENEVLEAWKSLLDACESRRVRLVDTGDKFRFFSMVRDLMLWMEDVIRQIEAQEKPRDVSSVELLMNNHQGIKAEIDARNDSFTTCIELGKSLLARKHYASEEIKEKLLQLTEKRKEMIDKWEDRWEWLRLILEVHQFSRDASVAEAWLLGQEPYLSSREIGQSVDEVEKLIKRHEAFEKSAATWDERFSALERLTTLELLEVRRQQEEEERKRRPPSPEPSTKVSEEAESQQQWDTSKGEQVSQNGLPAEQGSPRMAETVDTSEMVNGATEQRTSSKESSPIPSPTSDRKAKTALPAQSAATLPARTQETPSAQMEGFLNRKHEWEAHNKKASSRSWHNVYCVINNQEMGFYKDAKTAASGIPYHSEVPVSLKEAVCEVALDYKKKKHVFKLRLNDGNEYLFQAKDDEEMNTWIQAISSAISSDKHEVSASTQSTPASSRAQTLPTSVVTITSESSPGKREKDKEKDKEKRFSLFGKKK
Sequence of UniProt Q6YHK3 (Q6YHK3 whole entry): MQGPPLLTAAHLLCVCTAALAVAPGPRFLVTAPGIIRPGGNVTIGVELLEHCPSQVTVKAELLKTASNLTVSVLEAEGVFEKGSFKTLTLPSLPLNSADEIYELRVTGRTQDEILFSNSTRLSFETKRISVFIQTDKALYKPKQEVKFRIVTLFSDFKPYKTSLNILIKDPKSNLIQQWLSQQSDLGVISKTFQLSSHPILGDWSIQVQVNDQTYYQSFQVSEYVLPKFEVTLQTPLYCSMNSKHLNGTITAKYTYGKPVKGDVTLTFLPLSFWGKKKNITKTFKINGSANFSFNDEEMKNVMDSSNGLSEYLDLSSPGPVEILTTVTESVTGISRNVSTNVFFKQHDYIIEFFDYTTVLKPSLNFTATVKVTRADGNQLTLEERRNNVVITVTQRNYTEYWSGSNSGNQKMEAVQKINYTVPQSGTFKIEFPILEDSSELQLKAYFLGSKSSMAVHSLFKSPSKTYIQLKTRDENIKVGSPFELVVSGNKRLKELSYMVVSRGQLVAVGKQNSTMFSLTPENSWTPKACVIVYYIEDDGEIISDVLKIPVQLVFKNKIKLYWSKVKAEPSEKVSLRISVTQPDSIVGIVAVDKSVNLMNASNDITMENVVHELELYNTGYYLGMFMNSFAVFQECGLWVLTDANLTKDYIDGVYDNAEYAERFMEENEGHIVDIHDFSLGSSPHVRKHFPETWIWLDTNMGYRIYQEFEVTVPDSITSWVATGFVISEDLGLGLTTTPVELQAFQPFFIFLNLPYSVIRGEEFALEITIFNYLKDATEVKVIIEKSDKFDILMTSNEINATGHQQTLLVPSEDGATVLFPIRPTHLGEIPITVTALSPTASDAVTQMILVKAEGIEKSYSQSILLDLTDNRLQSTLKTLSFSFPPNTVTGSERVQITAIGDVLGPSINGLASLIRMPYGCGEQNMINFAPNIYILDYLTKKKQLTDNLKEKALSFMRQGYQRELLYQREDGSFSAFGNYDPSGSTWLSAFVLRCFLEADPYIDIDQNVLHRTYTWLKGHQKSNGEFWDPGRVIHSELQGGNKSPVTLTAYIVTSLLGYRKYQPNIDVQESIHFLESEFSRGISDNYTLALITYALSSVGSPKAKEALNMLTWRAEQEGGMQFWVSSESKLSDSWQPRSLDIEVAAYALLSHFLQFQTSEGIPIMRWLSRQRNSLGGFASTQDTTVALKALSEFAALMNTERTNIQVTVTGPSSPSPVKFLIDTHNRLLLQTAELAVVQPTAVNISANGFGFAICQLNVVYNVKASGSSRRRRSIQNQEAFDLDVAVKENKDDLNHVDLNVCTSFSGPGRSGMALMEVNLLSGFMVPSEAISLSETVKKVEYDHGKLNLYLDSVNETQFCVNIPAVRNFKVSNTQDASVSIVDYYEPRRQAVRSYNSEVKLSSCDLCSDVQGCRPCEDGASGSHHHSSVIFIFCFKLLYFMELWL
Sequence of UniProt Q13131 (Q13131 whole entry, looked up): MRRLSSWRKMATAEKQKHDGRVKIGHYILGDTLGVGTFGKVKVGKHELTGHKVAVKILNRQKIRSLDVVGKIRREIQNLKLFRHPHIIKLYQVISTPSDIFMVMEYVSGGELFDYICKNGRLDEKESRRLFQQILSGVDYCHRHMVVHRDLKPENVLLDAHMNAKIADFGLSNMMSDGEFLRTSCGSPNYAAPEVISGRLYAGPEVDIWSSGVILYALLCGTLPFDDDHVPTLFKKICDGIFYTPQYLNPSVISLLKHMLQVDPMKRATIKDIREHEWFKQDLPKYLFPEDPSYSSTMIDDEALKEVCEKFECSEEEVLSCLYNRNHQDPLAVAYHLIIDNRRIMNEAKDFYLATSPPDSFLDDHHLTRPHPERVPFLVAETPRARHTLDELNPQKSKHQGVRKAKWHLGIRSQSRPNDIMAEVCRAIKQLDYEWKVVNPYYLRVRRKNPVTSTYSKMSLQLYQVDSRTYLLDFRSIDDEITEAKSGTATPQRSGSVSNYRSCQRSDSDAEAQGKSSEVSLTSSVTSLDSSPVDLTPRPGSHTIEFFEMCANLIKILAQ

Target	lysine labeling ratio R10:1
GPC1 (lysine site: K383) (UniProt P35052)	1.73 (active)
HSPA5 (lysine site: K96) (UniProt P11021)	1.44 (active)
UniProt Q13131 (lysine site: K56)	14.5 (inactive)
TMEM132A (lysine site: K820) (UniProt Q24JP5)	2.33 (inactive)
GPC1 (lysine site: K461) (UniProt P35052)	1.89 (active)
SPTBN1 (lysine site: K1021) (UniProt Q01082)	6.62 (inactive)
VCL (lysine site: K453) (UniProt P18206)	3.28 (inactive)
UniProt Q15149 (lysine site: K1528)	1.47 (active)
IGF1R (lysine site: K667) (UniProt P08069)	1.28 (active)
MYH9 (lysine site: K1724) (UniProt P35579)	1.66 (active)
ANXA2 (lysine site: K281) (UniProt P07355)	5.78 (inactive)
LAMA5 (lysine site: K1940) (UniProt O15230)	1.65 (active)
RARS (lysine site: K557) (UniProt P54136)	1.64 (active)
UniProt P16144 (lysine site: K219)	4.33 (inactive)
EPHA2 (lysine site: K162) (UniProt P29317)	5.99 (inactive)
CD109 (lysine site: K494) (UniProt Q6YHK3)	8.05 (inactive)
NRP1 (lysine site: K536) (UniProt O14786)	5.72 (inactive)
LAMB1 (lysine site: K1505) (UniProt P07942)	3.69 (inactive)
UniProt Q15149 (lysine site: K2903)	2.51 (inactive)
UniProt Q9UHN6 (lysine site: K856)	0.771 (active)

Target	lysine labeling ratio R10:1
AGRN (lysine site: K1589) (UniProt O00468)	5.07 (inactive)
CACNA2D1 (lysine site: K577) (UniProt P54289)	4.82 (inactive)
UniProt Q96TA1 (lysine site: K479)	2.71 (inactive)
CCT5 (lysine site: K399) (UniProt P48643)	2.73 (inactive)
F2 (lysine site: K599) (UniProt P00734)	6.29 (inactive)
UniProt P46781 (lysine site: K66)	2.63 (inactive)
SEMA4D (lysine site: K104) (UniProt Q92854)	0.575 (active)
UniProt P14618 (lysine site: K270)	1.75 (active)
THBS1 (lysine site: K306) (UniProt P07996)	2.27 (inactive)
PDCD6IP (lysine site: K303) (UniProt Q8WUM4)	2.47 (inactive)
SLC39A6 (lysine site: K143) (UniProt Q13433)	4.18 (inactive)
WDR1 (lysine site: K7) (UniProt O75083)	0.76 (active)
UniProt P05787 (lysine site: K465)	5.11 (inactive)
LAMB2 (lysine site: K1720) (UniProt P55268)	5.02 (inactive)
UniProt Q99623 (lysine site: K218)	2.79 (inactive)
UniProt P62277 (lysine site: K43)	7.76 (inactive)
HNRNPM (lysine site: K145) (UniProt P52272)	2.08 (inactive)
UniProt O95084 (lysine site: K270)	2.67 (inactive)
PLXNA1 (lysine site: K1084) (UniProt Q9UIW2)	2.49 (inactive)
SPTBN1 (lysine site: K1249) (UniProt Q01082)	4.92 (inactive)

Source: the supplement of paper PMC11001985
